Experimental data from the supplement of paper PMC13380429.
Where a name gives a salt, the structure may show the parent alone. Values without a mark were called inactive.

Tested on: Vero E6 infected with SARS-CoV-2
Assay: inhibition of SARS-CoV-2 cytopathic effect; higher = more antiviral protection, active = above 15
Conditions: 48 h

Compound: CC(C)Cc1ccc([C@@H](C)C(=O)NCCO)cc1 (racemic) [mabuprofen]
- inhibition of SARS-CoV-2 cytopathic effect (1 nM): -1.95%
- inhibition of SARS-CoV-2 cytopathic effect (8.33 nM): -2.13%
- inhibition of SARS-CoV-2 cytopathic effect (100 nM): -0.66%
- inhibition of SARS-CoV-2 cytopathic effect (833.33 nM): -0.72%
- inhibition of SARS-CoV-2 cytopathic effect (10000 nM): -4.85%

Compound: C[C@H](Cc1ccc(OCC(=O)O)cc1)NC[C@H](O)c1cccc(Cl)c1
- inhibition of SARS-CoV-2 cytopathic effect (1 nM): -1%
- inhibition of SARS-CoV-2 cytopathic effect (8.33 nM): 0.79%
- inhibition of SARS-CoV-2 cytopathic effect (100 nM): 2.24%
- inhibition of SARS-CoV-2 cytopathic effect (833.33 nM): 0.59%
- inhibition of SARS-CoV-2 cytopathic effect (10000 nM): 0.72%

Compound: Cc1cc(C)nc(NS(=O)(=O)c2ccc(N)cc2)n1 [sulfamethazine]
- inhibition of SARS-CoV-2 cytopathic effect (1 nM): -2.32%
- inhibition of SARS-CoV-2 cytopathic effect (8.33 nM): 0.49%
- inhibition of SARS-CoV-2 cytopathic effect (100 nM): 0.37%
- inhibition of SARS-CoV-2 cytopathic effect (833.33 nM): 0.92%
- inhibition of SARS-CoV-2 cytopathic effect (10000 nM): -1.06%

Compound: OC[C@H]1OC(O)[C@H](O)[C@@H](O)[C@@H]1O (stereo not given in full) [dextrose]
- inhibition of SARS-CoV-2 cytopathic effect (1 nM): 0.5%
- inhibition of SARS-CoV-2 cytopathic effect (8.33 nM): -0.54%
- inhibition of SARS-CoV-2 cytopathic effect (100 nM): 0.12%
- inhibition of SARS-CoV-2 cytopathic effect (833.33 nM): -9.41%
- inhibition of SARS-CoV-2 cytopathic effect (10000 nM): -1.07%

Compound: CNC(=O)[C@H]1O[C@@H](n2cnc3c(NCc4cccc(I)c4)nc(Cl)nc32)[C@H](O)[C@@H]1O
- inhibition of SARS-CoV-2 cytopathic effect (1 nM): 2.28%
- inhibition of SARS-CoV-2 cytopathic effect (8.33 nM): 3.03%
- inhibition of SARS-CoV-2 cytopathic effect (100 nM): 4.18%
- inhibition of SARS-CoV-2 cytopathic effect (833.33 nM): 2.83%
- inhibition of SARS-CoV-2 cytopathic effect (10000 nM): 0.99%

Compound: COC(=O)C1=C(C)NC(C)=C([N+](=O)[O-])[C@@H]1c1ccccc1C(F)(F)F (racemic)
- inhibition of SARS-CoV-2 cytopathic effect (1 nM): 2%
- inhibition of SARS-CoV-2 cytopathic effect (8.33 nM): -0.15%
- inhibition of SARS-CoV-2 cytopathic effect (100 nM): -1.34%
- inhibition of SARS-CoV-2 cytopathic effect (833.33 nM): 2.63%
- inhibition of SARS-CoV-2 cytopathic effect (10000 nM): 4.88%

Compound: Clc1cccc(SC2CCNCC2)n1 [anpirtoline]
- inhibition of SARS-CoV-2 cytopathic effect (1 nM): -4.7%
- inhibition of SARS-CoV-2 cytopathic effect (8.33 nM): -4.88%
- inhibition of SARS-CoV-2 cytopathic effect (100 nM): 1.08%
- inhibition of SARS-CoV-2 cytopathic effect (833.33 nM): 0.38%
- inhibition of SARS-CoV-2 cytopathic effect (10000 nM): -4.79%

Compound: C=CCc1ccc(O)c(-c2ccc(O)c(CC=C)c2)c1 [honokiol]
- inhibition of SARS-CoV-2 cytopathic effect (1 nM): 0.73%
- inhibition of SARS-CoV-2 cytopathic effect (8.33 nM): -0.89%
- inhibition of SARS-CoV-2 cytopathic effect (100 nM): -1.94%
- inhibition of SARS-CoV-2 cytopathic effect (833.33 nM): -0.06%
- inhibition of SARS-CoV-2 cytopathic effect (10000 nM): -0.26%

Compound: CC/C(=C(\c1ccc(O)cc1)c1ccc(OCCNC)cc1)c1ccccc1 [Endoxifen HCl]
- inhibition of SARS-CoV-2 cytopathic effect (1 nM): -1.34%
- inhibition of SARS-CoV-2 cytopathic effect (8.33 nM): 7.36%
- inhibition of SARS-CoV-2 cytopathic effect (100 nM): 10.6%
- inhibition of SARS-CoV-2 cytopathic effect (833.33 nM): -0.77%
- inhibition of SARS-CoV-2 cytopathic effect (10000 nM): 57% (active)

Compound: Cc1cc2c(N3CCCC3)nc(N3CCCC3)nc2n1C
- inhibition of SARS-CoV-2 cytopathic effect (1 nM): 1.39%
- inhibition of SARS-CoV-2 cytopathic effect (8.33 nM): 5.02%
- inhibition of SARS-CoV-2 cytopathic effect (100 nM): 4.75%
- inhibition of SARS-CoV-2 cytopathic effect (833.33 nM): 3.21%
- inhibition of SARS-CoV-2 cytopathic effect (10000 nM): 3.47%

Compound: Cn1cnc2c(F)c(Nc3ccc(Br)cc3F)c(C(=O)NOCCO)cc21 [binimetinib]
- inhibition of SARS-CoV-2 cytopathic effect (1 nM): 3.85%
- inhibition of SARS-CoV-2 cytopathic effect (8.33 nM): -3.38%
- inhibition of SARS-CoV-2 cytopathic effect (100 nM): -9.91%
- inhibition of SARS-CoV-2 cytopathic effect (833.33 nM): -10.1%
- inhibition of SARS-CoV-2 cytopathic effect (10000 nM): -12%
